KB-V1 cytotox – KB-V1 MDR subline cytotoxicity | 400,000 compounds, 3.4% hits | Potency, µM (doses to about 46.1 µM), most hits filed as cytotoxic | KB-V1 MDR cells viability, CellTiter-Glo, 72 h | AID 1347076; further: nearly all actives have a fitted effect of over 60% in size
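KB-V1 cells (P-gp-expressing MDR subline of KB-3-1) in phenol-red-free DMEM with 10% FBS were exposed to library compounds over a concentration series for 72 h at 37 degrees C. Viability read by CellTiter-Glo luminescence; concentration-effect curves fitted after normalization.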
HT1080 IDH1KD tx – kills HT-1080 cells with IDH1 knockdown. HT-1080 IDH1 knockdown viability, ATP luminescence, 48 h. Potency, µM (titrated, usually from 46.1 µM), usual class: cytotoxic. 360,000 compounds, 2% hits. AID 686971
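In this qHTS, HT-1080 cells depleted of IDH1 are exposed for 48 h at 37 °C to compound titrations. Toxicity is scored from CellTiter-Glo luminescence, with DMSO as full viability and medium alone as none.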
MCF10A rereplic – inducers of DNA re-replication in MCF 10A breast cells. MCF 10A DNA re-replication, Hoechst nuclear intensity, 48 h. Potency, µM (doses to about 46.1 µM), actives largely listed as activators. 350,000 compounds, 2.9% hits. AID 624296; further: nearly all actives have a fitted effect of over 50% in size
HT1080-NT tox – kills 2HG-producing HT-1080-NT fibrosarcoma cells; 360,000 compounds, 1.6% hits; Potency, µM (series often up to 46.1 µM), actives largely listed as cytotoxic; HT-1080-NT fibrosarcoma viability, CellTiter-Glo ATP luminescence, 48 h;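 further: NT is the 2HG producing partner of a matched IDH1 knockdown line; nearly all actives have a fitted effect of over 55% in size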
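HT-1080-NT fibrosarcoma cells (2HG-overproducing), 750 cells/well in RPMI with 5% FBS, dosed after 2 h and incubated 48 h at 37C. CellTiter-Glo luminescence normalized to DMSO and no-cell wells; concentration-response curves fitted and classed.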
SW480 rereplic – induces DNA re-replication in SW480 colon adenocarcinoma cells; 340,000 compounds, 1.8% hits; Potency, µM (top dose mostly 46.1 µM), hits mostly activators; SW480 DNA re-replication, Hoechst DNA content imaging, 48 h; further: nearly all actives have a fitted effect of over 55% in size
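DNA re-replication was detected as more nuclei of elevated Hoechst intensity after 48 hr exposure to compound (23 nL pinned per well of 250 cells).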
KB-3-1 cytotox – KB-3-1 parental cell cytotoxicity; KB-3-1 viability, CellTiter-Glo ATP luminescence, 72 h; Potency, µM (highest dose often 46.1 µM), hits mostly cytotoxic; 400,000 compounds, 1.4% hits; AID 1347075; further: nearly all actives have a fitted effect of over 60% in size
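Multi-concentration cytotoxicity screen in KB-3-1 cells grown in DMEM lacking phenol red with 10% FBS. After 72 h at 37 °C with compound, ATP-dependent luminescence was recorded.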
Hits are given with their value; [ ] = dose if it differs, or a comment. An excerpt weighted towards active compounds, which were near 7.9% of everything screened. The call rests on the fitted dose curve; in most records, active means well fitted curve in the direction sought with a large enough effect; inconclusive means small, poorly fitted or top-dose-only effect, or another doubt; inactive means no such curve, though single readings can be large; an effect the other way counts as inactive or inconclusive.

COc1ccc(-n2nc(C(=O)N3CCCCC3)c3c4ccccc4n(C)c3c2=O)cc1Cl was read as KB-V1 cytotox inactive and KB-3-1 cytotox inactive.
O=C(Nc1cc(-c2ccc(Cl)cc2)no1)c1ccc(F)cc1 was read as KB-V1 cytotox inconclusive and KB-3-1 cytotox inactive.
NS(=O)(=O)c1cccc(Nc2nc3ccccc3nc2NS(=O)(=O)c2ccc(Cl)cc2)c1 was read as KB-V1 cytotox inactive, HT1080 IDH1KD tx 21µM, MCF10A rereplic inconclusive, HT1080-NT tox 18µM, SW480 rereplic inactive and KB-3-1 cytotox inactive.
Screening CCCCCNC(=O)C(c1ccc(-c2ccccc2)cc1)n1c(=O)c(-c2cc3ccccc3[nH]2)nc2ccccc21 (centres undefined) returned KB-V1 cytotox inactive, HT1080 IDH1KD tx inactive, HT1080-NT tox inactive and KB-3-1 cytotox inactive.
Screening O=C(N/N=C/C(Br)=C\c1ccccc1)c1n[nH]c2c1CCC2 returned KB-V1 cytotox inconclusive, HT1080 IDH1KD tx 0.56µM, MCF10A rereplic inconclusive, HT1080-NT tox 0.32µM, SW480 rereplic 0.52µM and KB-3-1 cytotox inactive.
C#Cc1cccc(Nc2nc(NCCOC)nc3ccsc23)c1 was read as KB-V1 cytotox inactive, HT1080 IDH1KD tx inconclusive, HT1080-NT tox inconclusive and KB-3-1 cytotox inactive.
For N=c1n(CCO)c2ccccc2n1CCOc1ccc(Cl)cc1Cl the results were KB-V1 cytotox inactive, HT1080 IDH1KD tx inconclusive, MCF10A rereplic inconclusive, HT1080-NT tox 21µM, SW480 rereplic inactive and KB-3-1 cytotox inconclusive.
Screening CCS(=O)(=O)c1ccc(C=NNc2nc3ccccc3o2)cc1 returned KB-V1 cytotox 18µM, HT1080 IDH1KD tx inactive, MCF10A rereplic inactive, HT1080-NT tox inactive, SW480 rereplic inactive and KB-3-1 cytotox inactive.
Screening Cc1csc(NC(=O)CSc2nnc(-c3ccccc3)o2)n1 returned KB-V1 cytotox inconclusive, HT1080 IDH1KD tx inactive, MCF10A rereplic inconclusive, HT1080-NT tox inactive, SW480 rereplic inactive and KB-3-1 cytotox inactive.
COC(=O)c1cc(C(=O)N2CCN(c3cccc(C)c3C)CC2)cc([N+](=O)[O-])c1 was read as KB-V1 cytotox inactive, HT1080 IDH1KD tx 2.3µM, MCF10A rereplic inconclusive, HT1080-NT tox 1.8µM, SW480 rereplic 4.1µM and KB-3-1 cytotox 5.8µM.
Screening CCN(CC)c1nc2ccccc2nc1C(=O)Nc1ccc(C(C)=O)cc1 returned KB-V1 cytotox inactive and KB-3-1 cytotox inactive.
COc1ccc(S(=O)(=O)N2CCCC2CNC(=O)C(=O)NCc2ccccc2)cc1 (centres undefined) was read as KB-V1 cytotox inconclusive, HT1080 IDH1KD tx inactive, MCF10A rereplic inactive, HT1080-NT tox inactive, SW480 rereplic inactive and KB-3-1 cytotox inconclusive.
For CCn1nc(C)c(CNC(=O)c2cc(COc3ccc(F)cc3Cl)on2)c1C the results were KB-V1 cytotox inconclusive, HT1080 IDH1KD tx inactive, MCF10A rereplic inactive, HT1080-NT tox 9.2µM, SW480 rereplic inactive and KB-3-1 cytotox inconclusive.
For COC(=O)c1ccc(-c2sc3nc(N4CCOCC4)c4c(c3c2N)CC(C)(C)OC4)o1 the results were KB-V1 cytotox inactive, HT1080 IDH1KD tx inactive, MCF10A rereplic inconclusive, HT1080-NT tox inactive, SW480 rereplic 0.71µM and KB-3-1 cytotox inactive.
For CCOc1cc(CNC(=O)c2cc(-c3ccccc3)n[nH]2)cc(OCC)c1OCC the results were KB-V1 cytotox inactive and KB-3-1 cytotox inactive.
Cc1ccccc1CN(c1ccc(C(=O)N2CCCC2)cc1)S(C)(=O)=O was read as KB-V1 cytotox inactive, HT1080 IDH1KD tx inactive, MCF10A rereplic inconclusive, HT1080-NT tox inactive, SW480 rereplic inactive and KB-3-1 cytotox inactive.
Screening Cc1ccc(Cl)cc1N1CCN(C(=O)COc2ccc3c(c2)CCC3)CC1 returned KB-V1 cytotox inactive, HT1080 IDH1KD tx inconclusive, MCF10A rereplic 13µM, HT1080-NT tox inconclusive, SW480 rereplic inactive and KB-3-1 cytotox inconclusive.
Cn1c(=O)cc(SCC(=O)Nc2ccc3c(c2)OCO3)c2ccccc21 was read as KB-V1 cytotox inconclusive, HT1080 IDH1KD tx inactive, MCF10A rereplic inactive, HT1080-NT tox inactive, SW480 rereplic inactive and KB-3-1 cytotox inactive.
For Cc1ccc(S(=O)(=O)/N=C2/C=C(Sc3ncn[nH]3)C(=O)c3ccccc32)cc1 the results were KB-V1 cytotox inconclusive, HT1080 IDH1KD tx 3.66µM, MCF10A rereplic inactive, HT1080-NT tox 18.4µM, SW480 rereplic 8.2µM and KB-3-1 cytotox inactive.
COc1cc(-c2ccno2)ccc1S(=O)(=O)N1CCN(c2cccc(Cl)c2)CC1 was read as KB-V1 cytotox inactive and KB-3-1 cytotox inactive.
Screening Cc1ccccc1N1C(=O)c2cccc3c(N(C)CCO)ccc(c23)C1=O returned KB-V1 cytotox 18µM, HT1080 IDH1KD tx inactive, MCF10A rereplic inactive, HT1080-NT tox inactive, SW480 rereplic inconclusive and KB-3-1 cytotox inactive.
COc1ccc(C(=O)NCCNc2nc3cc(C)cc(C)c3cc2C#N)cc1 was read as KB-V1 cytotox inconclusive, HT1080 IDH1KD tx inconclusive, HT1080-NT tox inconclusive and KB-3-1 cytotox inactive.
Cc1onc(-c2ccccc2)c1C(=O)NC(=S)NNC(=O)c1ccc(O)cc1 was read as KB-V1 cytotox inactive, HT1080 IDH1KD tx inconclusive, MCF10A rereplic inactive, HT1080-NT tox inactive, SW480 rereplic inactive and KB-3-1 cytotox inconclusive.
For COc1ccc(/C=c2\s/c(=C\C(=O)C(C)(C)C)[nH]c2=O)cc1O the results were KB-V1 cytotox inactive, HT1080 IDH1KD tx inactive, MCF10A rereplic inconclusive, HT1080-NT tox inactive, SW480 rereplic inactive and KB-3-1 cytotox inactive.
Screening O=C(CNS(=O)(=O)c1ccc(F)cc1)N1CCN(c2ccc(F)cc2)CC1 returned KB-V1 cytotox inactive, HT1080 IDH1KD tx inactive, MCF10A rereplic inactive, HT1080-NT tox inactive, SW480 rereplic inactive and KB-3-1 cytotox inactive.
CCCCCCCn1c2c(c(=N)c3c1CCC3)CCCC2 was read as KB-V1 cytotox inconclusive, HT1080 IDH1KD tx 7.31µM, MCF10A rereplic inconclusive, HT1080-NT tox 9.2µM, SW480 rereplic inactive and KB-3-1 cytotox 0.581µM.
For C1CC1Cc1noc(CN2CCN(C3C4CC5CC(C4)CC3C5)CC2)n1 (centres undefined) the results were KB-V1 cytotox inactive, HT1080 IDH1KD tx inactive, MCF10A rereplic 2.9µM, HT1080-NT tox inactive, SW480 rereplic inactive and KB-3-1 cytotox inactive.
Screening COc1ccccc1C(=O)N1CCC(C(=O)c2ccc(F)cc2)CC1 returned KB-V1 cytotox 9.2µM, HT1080 IDH1KD tx inactive, MCF10A rereplic inactive, HT1080-NT tox inactive, SW480 rereplic inactive and KB-3-1 cytotox inactive.
For COc1ccc(NS(=O)(=O)c2ccc3c(c2)CCN3C(=O)CCC(=O)O)cc1Cl the results were KB-V1 cytotox inactive and KB-3-1 cytotox inactive.
